Measurements as given in PubChem BioAssay AID504891 (National Center for Advancing Translational Sciences (NCATS), 2011).
The whole screen tested about 390,000 compounds, of which about 35 (0.009%) were called active. Another 6% or so got no clear call; they are omitted. The entries come from a sample that favours actives as a whole. A number with no mark means an inactive call. The call rests on the fitted dose curve; in most records, active means well fitted inhibition curve with a large enough effect in the polarisation, with a control signal flat (not every such curve was filed as active); inconclusive means small, poorly fitted or top-dose-only effect, or effect the other way, or a change in a side signal; inactive means no such curve, though single readings can be large or run the other way; the % refers to the polarisation.

The compounds below were run against Peptidyl-prolyl cis-trans isomerase NIMA-interacting 1 (Homo sapiens) (UniProt Q13526) (assay: qHTS Assay to Find Inhibitors of Pin1). Details: Pin1 FP peptide displacement, HiFluor488, 10 min; series mostly up to 115 µM; activity, negative = inhibition: at the top concentration.
Description: NIH Molecular Libraries Probe Production Network [MLPCN]
NIH Chemical Genomics Center [NCGC]
The unique chemical properties of Pro allow for the adoption of two completely distinct amide bond conformations (cis and trans). Peptidyl-prolyl cis/trans isomerases (PPIases) are evolutionary conserved enzymes that catalyze cis/trans isomerization of peptidyl-prolyl peptide bonds. Distinct from all other PPIases such as cyclophilins and FK506-binding proteins (FKBPs), Pin1 binds a subset of phos.Ser/Thr-Pro-containing proteins using its protein-targeting WW domain and isomerizes only specific phos.Ser/Thr-Pro bonds, which cannot be effectively catalyzed by other known PPIases.
Pin1-catalyzed conformational regulation can control a spectrum of activities of many key regulators in diverse cellular processes such as cell growth, genotoxic and other stress responses, immune response, germ cell development, neuronal differentiation and survival. Pin1 has emerged as a novel molecular timer that modulates its multiple targets at various steps of a given cellular process to synergistically control the amplitude and duration of a cellular response or process. Importantly, Pin1 is tightly regulated by multiple levels and its deregulation has an important role in a growing number of pathological conditions, including cancer, Alzheimer's disease, aging, asthma and microbial infection, providing a potentially new therapeutic option.
The goal of this screen is to find small-molecule inhibitors of Pin1 using a fluorescence polarization competition assay. A HiFluor-488-labeled peptide binds to the active site of Pin1 and can be displaced by compounds. Compounds were screened as a concentration-titration series that ranged from 57 uM to 0.7 nM.
NCGC Assay Protocol Summary:
Pin1 (0.6 uM) was dispensed into black, solid 1536-well plates at 2 uL/well in 10 mM HEPES (pH 7.5), 10 mM NaCl, 0.01% Tween20, 1 mM DTT, and 1% glycerol. Then, 23 nL of compounds or DMSO were delivered to each well using a pin tool. Two uL of Pin1-1b-HiFluor488 peptide (10 mM HEPES (pH 7.5), 10 mM NaCl, 0.01% Tween20, 1 mM DTT, and 1% glycerol, 0.02 uM Pin1-1b-HiFluor488) was then dispensed, and plates were incubated at room temperature for 10 min. The plates were measured on a ViewLux plate reader for fluorescence polarization signal using a 480/20 nM nm excitation filter and 540/25 nM nm S and P emission filters with a 20 second exposure. The %Activity was determined from the corrected fluorescence polarization values. Unlabeled Pin1-1c peptide was used as a control (3.5 mM two-fold serial; 20 uM final concentration) along with a 1x (0.3 uM) and 0x (no-enzyme) Pin1 enzyme control to normalize %Activity of identified inhibitors; 0x enzyme values corresponded to 100%Activity (full inhibition), while 1x Pin1 enzyme values were used to normalize 0%Activity (no inhibition).
Concentration-response curves were fitted to the signals arising from the resulting fluorescence polarization. The concentration-effect curves were then classified based on curve quality (r2), response magnitude and degree of measured activity, and compounds were subsequently categorized based on their curve class.
Keywords: Peptidyl prolyl isomerase, Pin1, fluorescence polarization, MLSMR, MLPCN, NIH Roadmap, qHTS, NCGC
Potency means the concentration at half of the fitted maximal effect.

Chain of Peptidyl-prolyl cis-trans isomerase NIMA-interacting 1 (Homo sapiens) (Q13526 whole entry, looked up): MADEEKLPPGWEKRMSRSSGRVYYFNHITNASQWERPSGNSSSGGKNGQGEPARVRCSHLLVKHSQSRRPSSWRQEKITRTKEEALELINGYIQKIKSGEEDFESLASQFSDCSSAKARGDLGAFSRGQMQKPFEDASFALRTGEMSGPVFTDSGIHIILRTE

Structure (SMILES) | activity, negative = inhibition | Potency
Cc1cccc(N2CCN(S(=O)(=O)c3ccc4[nH]c5c(c4c3)CCCCC5)CC2)c1C | 16.4% | –
C=C1CCN(C(CC(C)C)C(=O)N2CCOCC2)S(=O)(=O)c2ccccc21 (centres undefined) | 11.6% | –
CCCN(CCC)CCNC(=O)Cn1cnc2sc(C)c(S(=O)(=O)N3CCC(C)CC3)c2c1=O | -1.59% | –
CCCS(=O)(=O)N1CCC(n2c(C(F)(F)F)nc3cccnc32)CC1 | 1.49% | –
CC(=O)c1sc(N2C(=O)c3oc4ccccc4c(=O)c3C2c2ccc(C)cc2)nc1C (centres undefined) | -2.64% | –
CCOc1ccc(NC(=O)C(=O)NCCc2csc3nc(-c4ccccc4F)nn23)cc1 | 14.9% | –
CCC(=O)Nc1ccccc1-c1nc2ccccc2n(CC(=O)Nc2ccc(C)c(C)c2)c1=O | -8.24% | –
CC(C)Oc1cccc(-c2cnc(N3CCC(C(N)=O)CC3)s2)c1 | 1.95% | –
Cc1cc2n(n1)C(c1cc(C(C)(C)C)c(O)cc1O)Nc1ccccc1-2 (centres undefined) | 5.72% | –
CCCC(=O)Nc1cc(C(=O)NCc2ccc(OC)cc2)ccc1S(=O)(=O)c1ccc(Cl)cc1 | 8.08% | –
Cc1cc2c(s1)c1cnn(Cc3c(F)cccc3Cl)c(=O)c1n2C | -0.0245% | –
Cc1cccc2c1-c1sc(C(=O)Nc3ccc(F)cc3F)cc1CO2 | -0.856% | –
O=c1c2ccccc2nc2sc(Nc3ccc4c(c3)OCO4)nn12 | -1.55% | –
O=C(NCc1nnc(C(=O)Nc2ccc(C(F)(F)F)cc2Cl)o1)c1ccccc1 | 4.91% | –
COc1ccccc1CNC(=O)c1ccc(NC(=O)N2CC(C)Sc3ccccc32)cc1 (centres undefined) | 7.05% | –
COc1ccc(C2/C=C\CN(Cc3ccco3)C(C)C(=O)N2Cc2ccc(F)cc2)cc1 (centres undefined) | 25.5% | –
COc1cccc(C2c3c(ncn(-c4cccc(Br)c4)c3=N)Oc3ccc4ccccc4c32)c1 (centres undefined) | 14.3% | –
O=C(O)c1ccc2c(c1)N(Cc1ccc(F)cc1)C(=O)c1ccccc1S2=O (centres undefined) | 0.384% | –
N#Cc1ccc(OC2=NS(=O)(=O)c3ccccc32)cc1 | -6.79% | –
O=C(NCC1CC1)C1(C(F)(F)F)C/C(=C\CCO)CCCO1 (centres undefined) | 3.33% | –

Structure (SMILES) | activity, negative = inhibition | Potency
Cc1ccc2sc(N(Cc3cccnc3)C(=O)C3COc4ccccc4O3)nc2c1C (centres undefined) | 6.41% | –
CCOc1ccccc1CNC(=O)c1ccc2c(c1)nc1n2CCC(C)C1 (centres undefined) | -1.31% | –
COc1ccc(C2Nc3ccccc3C(=O)N2Cc2ccco2)cc1COc1cccc(NC(C)=O)c1 (centres undefined) | 47.2% | –
C=CCNC(=O)c1ccc2nc(-c3ccco3)c(-c3ccco3)nc2c1 | 20.3% | –
Cc1ccc(S(=O)(=O)CCC(=O)OCC(=O)N(C)C2CCS(=O)(=O)C2)cc1 (centres undefined) | -16% | –
Cc1ccc(Nc2c(-c3ccc(Cl)cc3)nc3sccn23)c(C)c1 | 1.8% | –
O=C(CC1Oc2ccc(Cl)cc2NC1=O)NCc1ccccc1 (centres undefined) | 1.66% | –
CN(C(=O)COC(=O)c1cc(-c2ccco2)nc2ccccc12)C1CCS(=O)(=O)C1 (centres undefined) | – | 35.5 µM (active)
CCOC(=O)c1cccc(NC(=O)Cn2cnc3nc4c(cc3c2=O)CCCC4)c1 | -0.357% | –
COC(=O)c1ccccc1S(=O)(=O)Nc1ccc(OC)cc1 | 12.7% | –
O=C(OCC#CCSc1nnc(-c2ccco2)o1)c1ccc(F)cc1 | -1.5% | –
Cc1c(-c2cccc(NC(=O)C(C)(C)C)c2)nc2ncccn12 | 4.16% | –
COc1cc(Cl)c(C)cc1Nc1nnc(-n2nc(C)cc2C)c2ccccc12 | 0.488% | –
COc1cc(OC)c2c(c1C(CCN1CCCCC1)c1ccc(N(C)C)cc1)OC(=O)CC2c1ccc(N(C)C)cc1 (centres undefined) | 4.39% | –
Cc1cc(C)cc(NC(=O)CSc2nc(=O)n(CCN3CCOCC3)c3c2CCC3)c1 | -1.89% | –
Cc1ccc(Cn2c(=O)n(-c3ccc(C)cc3)c(=O)c3c2c2cc(C)ccc2n3C)cc1 | -5.52% | –
COc1ccc(Br)cc1C1C2C=CCC(C)C2C(=O)N1Cc1ccccc1 (centres undefined) | -1.96% | –
Cc1cc(C)n2ncc(C(=O)N3CCCC3)c2n1 | -11.3% | –
CCN(CC)S(=O)(=O)c1ccc2c(c1)N(CC(=O)NCc1ccccc1)C(=O)CS2 | -0.42% | –
